Records with an inconclusive call do not appear. Calls of active or inactive are those of the source. The calls were made as follows: active = hit-call score of the fitted dose curve at least 0.9, where 1 is the maximum; inconclusive = response in the unintended direction; inactive = score below 0.9.
Target: Androgen receptor (Homo sapiens) (UniProt P10275)
Assay: ATG_AR_TRANS: Attagene TRANS-FACTORIAL HepG2 Assay for human Androgen Receptor (AR) (AID 2282973)
Conditions: HepG2 Attagene TRANS-FACTORIAL AR reporter transcription
Experimental: ATG_TRANS is a cell-based, multiplexed-readout assay that uses HepG2, a human liver cell line, with measurements taken at 24 hours after chemical dosing in a 24-well plate.ATG_AR_TRANS is one of 30 assay component(s) measured or calculated from the ATG_TRANS assay. It is designed to make measurements of mRNA induction, a form of inducible reporter, as detected with fluorescence intensity signals by Reverse transcription polymerase chain reaction (RT-PCR) and Capillary electrophoresis technology.Data from the assay component ATG_AR_TRANS was analyzed into 1 assay endpoint. This assay endpoint, ATG_AR_TRANS, was analyzed in the positive analysis fitting direction relative to DMSO as the negative control and baseline of activity. Using a type of inducible reporter, measures of mRNA for gain-of-signal activity can be used to understand the reporter gene at the transcription factor-level as they relate to the gene AR. Furthermore, this assay endpoint can be referred to as a primary readout, because this assay has produced multiple assay endpoints where this one serves a reporter gene function. To generalize the intended target to other relatable targets, this assay endpoint is annotated to the nuclear receptor intended target family, where the subfamily is steroidal.
Human liver HepG2 cells are transiently transfected with multiple reporter transcription units (MRTUs) in 6-well plates using FuGene 6 reagent (Roche; 3 ml FuGene/1 mg DNA). The MRTU constructs are regulated by a cis-regulating element (promoter). […] A major difference between the CIS and TRANS system is that in CIS activities of endogenous TFs are measured, whereas the TRANS assay evaluates changes in activities of exogenous, chimeric NR-Gal4 proteins. […] At the end of 24 hour incubation, total RNA was isolated using TriZol reagent (Invitrogen). The isolated RNA is then reverse-transcribed using oligo(dT) primer and Mo-MLV reverse transcriptase (Invitrogen) with DNAse I (Ambion) treatment for 30 min. The one-tenth of the produced cDNA was amplified by PCR using Taq DNA polymerase (Invitrogen) and two reporter sequence-specific primers. The PCR products were fluorescently labeled by primer extension with 6-arboxyfluorescein (6-FAM) 5'-labeled reporter sequence-specific primer (2 min at 95 C, 20 s at 68 C and 10 min at 72 C) and these products were digested with 5U of HpaI (New England Biolabs) for 2h at 37 C. The fragments were purified using Qiaquick PCR columns (Qiagen), analyzed on an ABI 3130xL genetic analyzer (Applied Biosystems) with peak positions identified by using a set of X-rhodamine (ROX)-labeled MapMarker1000 molecular weight standards (BioVentures). The raw capillary electrophoresis data was processed using Attagraph software (Attagene).

Sequence of Androgen receptor (Homo sapiens) (P10275 whole entry, looked up): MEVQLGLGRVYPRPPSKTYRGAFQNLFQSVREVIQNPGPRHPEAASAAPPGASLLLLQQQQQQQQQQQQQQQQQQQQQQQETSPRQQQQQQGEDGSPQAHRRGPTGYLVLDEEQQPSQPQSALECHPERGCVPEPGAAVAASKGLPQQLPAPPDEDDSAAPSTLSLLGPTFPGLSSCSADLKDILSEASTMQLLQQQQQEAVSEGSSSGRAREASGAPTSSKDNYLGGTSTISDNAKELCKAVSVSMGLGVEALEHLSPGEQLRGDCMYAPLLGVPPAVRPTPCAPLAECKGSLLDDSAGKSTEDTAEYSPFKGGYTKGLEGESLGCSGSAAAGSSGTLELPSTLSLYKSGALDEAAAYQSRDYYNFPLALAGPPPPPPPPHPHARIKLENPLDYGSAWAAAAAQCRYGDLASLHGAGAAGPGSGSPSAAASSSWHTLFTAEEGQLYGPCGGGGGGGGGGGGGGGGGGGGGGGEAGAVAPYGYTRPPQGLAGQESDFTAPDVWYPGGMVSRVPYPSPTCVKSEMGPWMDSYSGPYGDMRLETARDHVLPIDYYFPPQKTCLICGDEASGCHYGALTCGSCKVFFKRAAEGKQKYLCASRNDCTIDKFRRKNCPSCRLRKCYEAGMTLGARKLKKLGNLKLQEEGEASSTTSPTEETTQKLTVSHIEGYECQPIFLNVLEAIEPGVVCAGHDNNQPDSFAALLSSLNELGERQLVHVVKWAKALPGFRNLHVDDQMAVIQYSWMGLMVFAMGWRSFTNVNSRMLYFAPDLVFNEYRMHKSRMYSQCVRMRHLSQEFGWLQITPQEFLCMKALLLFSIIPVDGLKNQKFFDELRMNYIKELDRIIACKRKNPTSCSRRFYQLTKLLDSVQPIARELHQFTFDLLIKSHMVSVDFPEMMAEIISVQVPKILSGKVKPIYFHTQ

Compound | outcome
BrCC(Br)c1ccccc1 (stereo not given) | inactive
OC(c1ccc(Cl)cc1)(c1ccc(Cl)cc1)c1cccnc1 | inactive
Cc1cc(Cl)ccc1OCCCC(=O)O | inactive
O=C(N[C@H]1CN2CCC1CC2)c1ccc2c(c1)OCCO2 | inactive
CC(C)N(C(=O)CCl)c1ccccc1 | inactive
CCOC(=O)Cc1ccccc1 | inactive
CN(CCCC(O)c1cccnc1)N=O (stereo not given) | inactive
Cc1cc(C(C)(C)c2ccc(O)c(C)c2)ccc1O | inactive
C=CC(=O)[O][Sn]([CH2]CCC)([CH2]CCC)[CH2]CCC | inactive
NC(=O)c1ccc(N)nc1 | inactive
O=S(=O)(F)C(F)(F)C(F)(F)C(F)(F)C(F)(F)F | inactive
O=C(NC(=O)c1c(F)cccc1F)Nc1cc(Cl)c(Oc2ncc(C(F)(F)F)cc2Cl)c(Cl)c1 | inactive
O=C(O)COc1cc(Cl)c(Cl)cc1Cl | inactive
NC(=O)CCl | inactive
Cc1ccc(CCl)cc1 | inactive
O=NN1CCCCCC1 | inactive
O=C1C=CC(=O)c2ccccc21 | inactive
O=C1c2ccccc2C(=O)C1C(=O)C(c1ccccc1)c1ccc(Cl)cc1 (stereo not given) | inactive
O=C(CCl)Nc1ccccc1 | inactive
OC(Cc1ccccc1Cl)(Cn1[nH]cnc1=S)C1(Cl)CC1 (stereo not given) | inactive

Compound | outcome
CCC(C)(C#N)N=NC(C)(C#N)CC (stereo not given) | inactive
CC(=O)C(F)(F)C(F)(F)F | inactive
O=S1(=O)OC(c2cc(Br)c(O)c(Br)c2)(c2cc(Br)c(O)c(Br)c2)c2ccccc21 | inactive
c1cc[c]([Sb]([c]2ccccc2)[c]2ccccc2)cc1 | inactive
C=CCOC(F)(C(F)(F)F)C(F)(F)F | inactive
N#Cc1ccccc1N | inactive
Cc1ccccc1OP(=O)(Oc1ccccc1C)Oc1ccccc1C | inactive
CN(C1CCCCC1)C1CCCCC1 | inactive
COP(=S)(OC)Oc1cc(Cl)c(I)cc1Cl | inactive
O=C(Cl)OCCOCCOC(=O)Cl | inactive
CCOP(=S)(OCC)SCS(=O)(=O)C(C)(C)C | inactive
CC1(C)COP(Oc2ccccc2)OC1 | inactive
C=CC(Cl)CCl (stereo not given) | inactive
Brc1ccc(Oc2c(Br)cc(Br)cc2Br)c(Br)c1 | inactive
Cc1ccc(OP(=O)(Oc2ccc(C)cc2C)Oc2ccc(C)cc2C)c(C)c1 | inactive
CCOC(=O)c1ccccc1S(=O)(=O)NC(=O)Nc1nc(Cl)cc(OC)n1 | inactive
[Cl][Sn]([c]1ccccc1)([c]1ccccc1)[c]1ccccc1 | inactive
CNC(=O)N(C)c1nc2ccccc2s1 | inactive
C[CH2][Hg][S]c1ccccc1C(=O)O | inactive
CCOP(=S)(OCC)OP(=S)(OCC)OCC | inactive

From PubChem BioAssay (EPA / NIEHS)
